KKLEB cytotox: cytotoxicity in KKLEB CF airway cells, primary screen, cytotoxicity control for CF NF-kB inhibitor project, cell-based, uHTS, fluorescence assay plates; KKLEB CF airway cells viability, ATPlite luminescence, overnight; active compounds read low; cells stimulated with P. aeruginosa culture filtrate; activity change (cytotoxicity), % at 5 µM; actives 0.36% (n = 360,000); AID 602141, 2011;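 active = corrected activity change at or below -50% at 5 µM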
TROY NFkB inh: inhibitors of TROY-driven NF-kB signaling, primary screen, Q293 LMP1-TROYcd cells, NF-kB luciferase, uHTS | Q293 LMP1-TROYcd NF-kB luciferase reporter, 4 h | inhibition, % at 10 µM | actives 0.98% (n = 360,000) | AID 1347056, 2019;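 active = compounds whose plate-normalised and pattern-corrected inhibition of the luciferase reporter signal at the single screening dose is 50% or more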
Peg3 prom inh: Peg3 promoter-driven luciferase inhibitors, primary screen, cell-based, HeLa, luciferase luminescence | HeLa PEG-Prom luciferase reporter, overnight | inhibition, % at 20 µM | actives 1.7% (n = 360,000) | AID 588405, 2011;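 active = inhibition of at least 50% at 20 µM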
HIF-2a inh: HIF-2a reporter inhibitors, primary screen, luminescence, 786-0 RCC cells; 786-0 RCC cells HIF-2a reporter, luciferase luminescence, overnight; inhibition, % at 18.8 µM; actives 0.72% (n = 360,000); AID 624352, 2012;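 active = inhibition of the luminescence signal of 40% or more relative to plate controls, in a single-dose primary screen at 18.75 µM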
CF NFkB block: inhibitors of PAF-induced NF-kB signaling, primary screen, cell-based, GFP fluorescence, uHTS; KKLEB NF-kB-GFP reporter, GFP fluorescence overnight; inhibition, % at 5 µM; actives 0.86% (n = 360,000);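 active = at least 50% inhibition at 5 µM, scaled per plate between neutral and stimulator controls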;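 also: PAF is a Pseudomonas aeruginosa culture filtrate used as stimulus; plate controls were PAF-stimulated DMSO wells for no effect and unstimulated DMSO wells for full effect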
TWEAK Fn14 block: inhibitors of TWEAK-Fn14 signaling, primary screen, luciferase reporter cells, uHTS; TWEAK-stimulated Fn14 reporter cells, luciferase luminescence, 8 h; actives 2% (n = 360,000); inhibition, % at 10 µM; in the data active = inhibition above about 50%
* = called active by the depositor. Sampled rows, rich in hits. Any-hit rate of the full collection: about 3.9%.

SMILES	KKLEB cytotox	TROY NFkB inh	Peg3 prom inh	HIF-2a inh	CF NFkB block	TWEAK Fn14 block
CC(C)CNS(=O)(=O)c1ccc(CCC(=O)Nc2cc(Cl)ccc2Oc2ccccc2)cc1	-7.8	21.7	20.7	14.7	6.4	48.5
CCCOC(=O)c1ccc(Oc2cn[nH]c2-c2ccc(O)cc2O)cc1	9.6	50.1*	8.9	20.5	14.5	-1.6
Fc1ccc(-[n+]2nc(Nc3ccccc3)sc2-c2c3ccccc3cc3ccccc23)cc1	-30.5	33.9	53.3*	-16.6	46.5	49.2
CN1CCN(c2ccccc2NC(=O)c2ccc(F)cc2)CC1	-5.4	3.4	9.3	6.9	1.7	9.8
CCN1/C(=C\c2ccc3cc(C)ccc3[n+]2CC)Sc2cc(C)c(C)cc21	-12.3	45.4	37.6	13.7	-65.4	64.0*
O=C(Cn1[nH]c(=O)c2ccccc2c1=O)OCC(=O)c1ccc(F)c(F)c1	-3.5	-9.8	-16.9	-7.7	-13.3	0.4
Cc1sc2ncnc(N3CCN(S(=O)(=O)c4ccccc4)CC3)c2c1C	-5.0	4.5	30.9	29.9	9.1	74.0*
CCCC(O)(c1ccccc1)C(CN1CCOCC1)c1ccccc1 (configuration not stated)	-1.7	-14.1	5.6	9.9	13.4	15.8
N#Cc1c(-c2ccc(F)cc2)cc(-c2cccnc2)nc1N	-36.3	10.2	53.5*	8.2	4.3	-16.9
COc1cccc(NC(=S)Nc2ccc(Br)cc2Cl)c1	3.4	-38.2	-51.1	-156.6	-0.6	6.3
Cc1nc(N2CCCCCC2)c2ccccc2n1	3.1	24.1	10.2	12.9	-15.9	-29.4
CC(=O)Oc1cccc(NC(=O)c2ccc3c(c2)C(=O)N(CC(C)C)C3=O)c1	2.1	-22.8	-84.6	-90.7	12.2	-20.4
CC1CCCCN1C(=O)C12CCC(C)(/C(=N/O)C1)C2(C)C (configuration not stated)	-8.5	13.1	-3.2	0.1	8.2	2.5
COc1ccc(CNC(=O)c2cccc3c(-c4cccc(C(N)=O)c4)coc23)cc1OC	-9.2	63.5*	27.6	-82.6	22.3	90.8*
COc1ccc(S(=O)(=O)N2CCCCC2)cc1NC(=O)CN(Cc1ccco1)Cc1ccco1	15.7	8.9	53.9*	15.0	2.1	25.5
Cc1cnn(C(=O)Cn2nc(C(F)F)c(Br)c2C)c1	8.1	67.8*	-1.6	23.2	-8.0	4.5
CCOc1cc(CNc2ccc3c(c2)CCC3)ccc1O	-9.0	50.2*	-49.1	-42.9	5.1	49.2
Cc1cc(N2CCN(S(=O)(=O)c3ccc(Cl)cc3)CC2)c2ccccc2n1	-9.3	52.7*	10.8	5.2	19.6	30.6
CCOC(=O)N1CCN(C(=O)COC(=O)c2cc(Cl)c(O)c(Cl)c2)CC1	2.0	17.5	14.7	15.1	0.3	71.6*
O=C(CSc1nncs1)Nc1ccc2c(c1)OCCO2	-6.0	-43.0	-139.6	-138.0	13.3	0.4
Cc1ccc2c(C)nc(N/C(N)=N/S(=O)(=O)c3ccc([N+](=O)[O-])cc3)nc2c1	10.1	-8.9	9.3	-47.7	-48.8	-17.6
CCc1cccc(C)c1NC(=O)COC(=O)c1ccc2c(c1)S(=O)(=O)c1ccccc1C2=O	-6.3	-11.5	12.3	8.2	-6.2	-22.5
NCC(c1ccc(Cl)cc1Cl)c1c[nH]c2ccccc12 (configuration not stated)	-16.0	9.0	96.3*	6.9	21.4	-15.2
CC(NCCCOc1cccc2ccccc12)c1ccccc1 (configuration not stated)	-11.6	-67.0	94.0*	14.4	28.6	-17.0
COC(=O)c1ccc(NC(=O)c2ccc[n+]([O-])c2)cc1	4.6	1.8	-2.3	3.5	-1.3	86.7*
SMILES	KKLEB cytotox	TROY NFkB inh	Peg3 prom inh	HIF-2a inh	CF NFkB block	TWEAK Fn14 block
Cc1ccc(C(=O)Nc2ncc(Cc3ccc(F)cc3)s2)o1	-10.7	-9.0	-296.8	-177.4	-0.3	24.5
Cc1nc2ccccc2nc(C)c1=NOCc1ccc(C#N)cc1	-0.7	-31.7	7.0	12.7	-11.4	-8.6
O=C(O)c1ccc(N/N=C/c2cc(Br)cs2)cc1	5.7	49.2	1.1	23.0	3.1	-5.8
CNC(=S)Nc1ccc(Br)cc1	-13.5	61.2*	3.6	-0.6	15.4	31.7
CCCOc1ccccc1/C=C1/C(=O)ON=C1C	3.1	-14.2	22.8	22.3	-22.6	1.8
Cc1nc(NC2=NCN(Cc3cccnc3)CN2)nc2ccccc12	11.5	-0.6	18.0	10.8	-1.0	-15.8
COC(=O)c1ccc(NC(=O)CSc2nc(=O)n3cccc(C)c3n2)cc1	-1.0	39.5	-7.1	5.2	11.9	-2.8
OC(CNC1CCCCCC1)COc1cccc2ccccc12 (configuration not stated)	-7.7	-12.7	91.8*	10.3	25.7	-5.5
O=C(O)c1ccc(Cl)c(S(=O)(=O)N(Cc2ccccc2)c2ccc(Cl)cc2)c1	8.3	5.6	0.9	8.9	-17.4	14.1
Cc1cccc(C(C)n2nnc3ccccc32)c1O (configuration not stated)	-0.7	7.9	10.4	9.7	-11.9	13.3
O=C(NCCc1cn2cccnc2n1)C1CCC(=O)N(Cc2ccccc2F)C1 (configuration not stated)	6.8	-14.3	2.1	1.9	4.7	-23.2
Cc1ccc(NC(=O)c2cnc3ccccc3n2)cc1C	5.6	-26.6	-259.1	-346.5	-4.8	6.6
COc1cccc(/C=C2\SC(=S)N(CCC(=O)N3CCCCC3)C2=O)c1	7.3	-2.1	90.4*	45.7*	47.5	-9.1
O=C(CSc1ncccc1-c1nc2ccccc2[nH]1)N1CCN(c2ccccc2F)CC1	-0.8	57.4*	10.9	-33.6	-15.3	70.7*
COc1ccc([N+](=O)[O-])cc1NC1CCCCC1	0.6	-6.3	2.2	5.0	16.8	4.9
Cc1nc(NCCc2ccccc2)c2oc3ccccc3c2n1	-6.9	30.5	-3.9	-33.0	8.7	51.7*
COc1ccc(N2CCN(C(=O)c3ccc(COc4ccc([N+](=O)[O-])cc4)o3)CC2)cc1	-11.0	26.8	6.4	10.6	14.2	50.6*
Cc1ccc(O)c(C(=O)c2cnn(C(=O)c3cccc(S(=O)(=O)N(C)C)c3)c2)c1	-0.1	40.5	-3.2	18.0	46.4	62.8*
COc1cc(CNC(C)(C)CO)cc(Br)c1OCc1ccc(Cl)cc1Cl	-42.5	1.9	90.3*	1.4	38.7	-61.5
COc1ccc(CCn2c(=N)c(C(=O)NCc3ccco3)cc3c(=O)n4ccccc4nc32)cc1OC	-6.7	-4.3	6.5	2.0	-24.7	-7.6

Source: PubChem
